SMILES strings stand for the structures. Calls of active or inactive are those of the source. Unless noted, no rule for the calls is given here.

The nature of assay [1]: compound effects on lung adenocarcinoma cell viability – A549, calcein-AM fluorescence, 48 h, basal, profiling panel (AID 1162). Also: test concentration not given here. The following applies: higher = more signal.
Assay [2] in a line: compound effects on differentiated 3T3-L1 adipocyte viability – cell-based, 3T3-L1 adipocytes, calcein-AM fluorescence, 48 h, basal, profiling panel (AID 1163). Also: test concentration not given here. The following applies: 3T3-L1 adipocytes viability, higher = more signal.
Assay [3] in a line: compound effects on hepatocellular carcinoma cell viability – HepG2, calcein-AM fluorescence, 48 h, basal, profiling panel (AID 1164). Also: test concentration not given here. The following applies: higher = more signal.
Assay [4] in a line: compound effects on multiple myeloma cell viability – MM1S, calcein-AM fluorescence, 48 h, basal, profiling panel (AID 1165).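 Also: viability of MM1S multiple myeloma cells under basal unstimulated conditions; test concentration not given here.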 The following applies: higher = more signal.
Assay [5] in a line: calcein-AM signal in unstimulated myeloma cells – cell-based, calcein-AM fluorescence, 48 h, PK04 Diversity Set, profiling panel (AID 1166).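 Also: cells grown under basal conditions without added stimulus; test concentration not given here.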 The following applies: RPMI8226 myeloma viability, higher = more signal.
A short description of assay [6]: JC-1 mitochondrial signal, unstimulated HepG2 cells – cell-based, JC-1 fluorescence, 24 h, 100 nL compound, profiling panel (AID 1167). Also: test concentration not given here. The following applies: HepG2 mitochondrial potential, higher = more signal.
Assay [7] in a line: JC-1 mitochondrial signal, unstimulated adipocytes – cell-based, JC-1 fluorescence, 3T3-L1 adipocytes, 24 h, 100 nL compound, profiling panel (AID 1168). Also: test concentration not given here. The following applies: JC-1 mitochondrial fluorescence, higher = more signal, called active from +8 up or from −8 down.
A short description of assay [8]: JC-1 mitochondrial signal, unstimulated myeloma cells – cell-based, JC-1 fluorescence, RPMI8226, 24 h, 100 nL compound, profiling panel (AID 1169). Also: test concentration not given here. The following applies: JC-1 mitochondrial potential fluorescence, higher = more signal.
Assay [9] is described as follows: JC-1 mitochondrial signal, unstimulated MM1S myeloma – cell-based, JC-1 fluorescence, 24 h, 100 nL compound, profiling panel (AID 1170). Also: test concentration not given here. The following applies: MM1S mitochondrial potential, higher = more signal.
A short description of assay [10]: resazurin metabolic signal in A549 cells – cell-based, resazurin fluorescence, 24 h, PK04 Diversity Set, profiling panel (AID 1171). Also: test concentration not given here. The note with it: A549 viability, higher = more signal, called active from +8 up or from −8 down. In general terms: Resazurin is reduced to fluorescent resorufin, in cell work by metabolically active cells.
Assay [11] can be described thus: resazurin metabolic signal in HepG2 cells – cell-based, resazurin fluorescence, 24 h, PK04 Diversity Set, profiling panel (AID 1172). Also: test concentration not given here. The note with it: HepG2 viability, higher = more signal.
The nature of assay [12]: budding yeast growth changes without added modifier – OD600, strain BY4716, 24 h, basal condition, primary screen (AID 1173). The note with it: S. cerevisiae BY4716 growth, OD600, 24 h; higher = more signal, called active from +8 up or from −8 down.
The nature of assay [13]: viability profiling in MM1S myeloma cells – cell-based, resazurin fluorescence, basal, 24 h, PK04 Diversity Set, profiling panel (AID 1174). Also: test concentration not given here. The note with it: higher = more signal, called active from +8 up or from −8 down.
Assay [14] has as its target Dihydroorotate dehydrogenase (quinone), mitochondrial (Plasmodium falciparum (isolate 3D7)) (UniProt Q08210). The assay is described as follows: inhibition of P. falciparum DHODH – biochemical, C-terminal His tag, absorbance 600 nm, primary screen (AID 1175).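 Also: recombinant parasite enzyme with a five histidine tag at its C terminus; test concentration not given here.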 The note with it: PfDHODH enzyme, DCIP absorbance 600 nm; higher = more signal, called active from +8 up or from −8 down.

Assay [15] is described as follows: inhibition of PAO1 biofilm formation – strain PAO1, LB-PBS medium, absorbance 600 nm, primary screen (AID 1176). Also: test concentration not given here. The note with it: P. aeruginosa PAO1 growth/biofilm, A600, 12 h; higher = more signal.
A short description of assay [16]: growth modulation of vineyard yeast isolate – strain RM11-1a, OD600, basal, 24 h, primary screen (AID 1177).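 Also: cultures grown under basal conditions with no added stressor; test concentration not given here.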 The note with it: S. cerevisiae RM11-1a growth, OD600, 24 h; higher = more signal, called active from +8 up or from −8 down.
A short description of assay [17]: growth of efflux-deficient E. coli DRC39 – strain DRC39, OD650, 24 h, E. coli filamentation inducers, primary screen (AID 1178).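 Also: growth measured as culture turbidity by optical density at 650 nm; test concentration not given here.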 The following applies: E. coli DRC39 acrAB, higher = more signal, called active from +8 up or from −8 down.
The nature of assay [18]: growth of efflux-deficient E. coli DRC39 – strain DRC39, OD650, 48 h, E. coli filamentation inducers, primary screen (AID 1179).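 Also: screen aims at cell division blockers that make cells filament.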 The following applies: E. coli DRC39 delta-acrAB growth, higher = more signal, called active from +8 up or from −8 down.
Assay [19] can be described thus: viability profiling in RPMI8226 myeloma cells – cell-based, resazurin fluorescence, basal, 24 h, PK04 Diversity Set, profiling panel (AID 1180).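 Also: RPMI8826 multiple myeloma cell line at 5000 cells per well; test concentration not given here.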 The following applies: higher = more signal.
In assay [20] the target is E3 ubiquitin-protein ligase XIAP (Homo sapiens) (UniProt P98170). Description: small molecules binding XIAP protein – biophysical, small-molecule microarray, fluorescence 635 nm, primary screen (AID 1181).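 Also: score merges 667 nm emission and signal to noise over triplicate slides.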 The note with it: higher = more signal.
Chain of E3 ubiquitin-protein ligase XIAP (Homo sapiens) (P98170 whole entry, looked up): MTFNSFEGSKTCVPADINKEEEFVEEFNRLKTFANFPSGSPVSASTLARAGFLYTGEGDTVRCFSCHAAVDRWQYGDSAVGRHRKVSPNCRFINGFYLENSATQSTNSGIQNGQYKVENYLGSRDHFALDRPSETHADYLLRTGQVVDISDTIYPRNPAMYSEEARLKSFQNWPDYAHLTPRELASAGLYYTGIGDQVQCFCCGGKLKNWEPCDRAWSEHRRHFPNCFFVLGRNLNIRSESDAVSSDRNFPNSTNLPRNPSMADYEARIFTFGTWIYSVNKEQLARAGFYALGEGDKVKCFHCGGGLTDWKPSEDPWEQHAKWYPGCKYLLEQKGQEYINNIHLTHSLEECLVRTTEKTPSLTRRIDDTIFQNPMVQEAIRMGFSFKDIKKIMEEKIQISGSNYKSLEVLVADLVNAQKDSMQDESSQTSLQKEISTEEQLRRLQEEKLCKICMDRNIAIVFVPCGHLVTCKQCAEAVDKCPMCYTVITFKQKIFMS

Chain of Dihydroorotate dehydrogenase (quinone), mitochondrial (Plasmodium falciparum (isolate 3D7)) (Q08210 whole entry, looked up): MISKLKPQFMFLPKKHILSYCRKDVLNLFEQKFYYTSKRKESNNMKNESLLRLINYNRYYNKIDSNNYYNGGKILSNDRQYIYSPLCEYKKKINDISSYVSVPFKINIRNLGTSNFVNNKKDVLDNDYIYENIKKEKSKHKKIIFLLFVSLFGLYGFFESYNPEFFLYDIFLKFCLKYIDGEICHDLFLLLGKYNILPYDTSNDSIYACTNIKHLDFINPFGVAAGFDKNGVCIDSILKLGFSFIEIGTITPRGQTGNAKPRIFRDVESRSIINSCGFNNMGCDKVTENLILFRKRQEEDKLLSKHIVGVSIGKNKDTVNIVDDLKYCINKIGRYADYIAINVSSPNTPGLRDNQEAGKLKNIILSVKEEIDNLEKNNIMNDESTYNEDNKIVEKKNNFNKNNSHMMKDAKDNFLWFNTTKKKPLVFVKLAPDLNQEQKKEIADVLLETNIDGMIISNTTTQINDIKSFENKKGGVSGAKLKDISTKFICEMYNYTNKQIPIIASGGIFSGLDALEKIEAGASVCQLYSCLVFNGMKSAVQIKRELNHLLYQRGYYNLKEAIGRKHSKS

Consider `O=c1oc(-c2ccccc2)nc2cc(Br)ccc12`, for which the z-score in [1] is -0.423; in [2] it was 0.111; in assay [3] it was 0.659; in [4], -1.99; in [5], -0.633; in assay [6], -0.773. Further, the z-score in [7] is 0.67 (inactive); in assay [8], -0.0586; in assay [9], 0.873; in assay [10] it was -0.141 (inactive); in assay [11], -0.284; in assay [12], -2.41 (inactive). Moreover, the z-score was 0.0202 (inactive) in [13]; 0.0493 (inactive) in assay [15]; 1.6 (inactive) in [16]; -0.117 (inactive) in assay [17]; -0.39 (inactive) in assay [18]; -0.194 in assay [19]. The composite z-score in assay [14] was 0.336 (inactive); in assay [20], 0.208.
With `CC(C)N1C(=O)[C@@]2(c3ccc([N+](=O)[O-])cc3)CC(=O)N(CC34CC5CC(CC(C5)C3)C4)[C@@H]2c2ccc(CO)cc21`, the z-score is 0.192 in assay [1]; -1.22 in assay [2]; 1.36 in assay [3]; 0.496 in assay [4]; 0.13 in assay [5]; 0.396 in [6]. The z-score in assay [7] was 0.888 (inactive); in assay [8], -0.361; in assay [9] it was -0.512; in assay [10] it was -0.695 (inactive); in assay [11], -0.0685; in [12], 0.601 (inactive). The z-score in assay [13] is -1.02 (inactive); in [15] it was -0.0902 (inactive); in assay [16], 0.156 (inactive); in [17], 0.101 (inactive); in assay [18], 0.0457 (inactive); in assay [19], -0.629. Moreover, the composite z-score in [14] was -4.98 (inactive); in assay [20], -0.0224.
As for `O=C1N(CCS(=O)(=O)c2ccccc2)c2ccccc2C[C@@]12COC(c1ccc(OCCCO)cc1)=N2`, the z-score in assay [1] is -0.683; in assay [2], 0.294; in [3], -1.48; in assay [4] it was -2.06; in [5] it was -0.517; in [6] it was -2.09. Besides, the z-score is 0.7 (inactive) in assay [7]; -1.06 in [8]; -0.554 in [9]; -0.455 (inactive) in assay [10]; -0.73 in assay [11]; 1.3 (inactive) in [12]. In addition, the z-score in [13] was -0.756 (inactive); in assay [15] it was 0.603 (inactive); in [16], 1.31 (inactive); in assay [17], -0.0526 (inactive); in assay [18], -0.726 (inactive); in assay [19], -0.816. The composite z-score was 0.558 (inactive) in assay [14] and 0.262 in [20].
Regarding `COC(=O)[C@@]1(Cc2ccccc2)[C@H]2c3cc(C(=O)N(C)C)n(Cc4c(-c5ccccc5)noc4C)c3C[C@H]2CN1C(=O)c1ccccc1`, the z-score in assay [1] is -0.914; in assay [2], -1; in assay [3] it was -1.41; in assay [4] it was -1.05; in assay [5], -1.09; in assay [6], 2.14. The z-score in assay [7] is -1.05 (inactive); in [8] it was 0.168; in assay [9], -0.822; in assay [10] it was -0.702 (inactive); in assay [11], -1.19; in assay [12], 1.56 (inactive). The z-score is -2.41 (inactive) in [13]; 1.98 (inactive) in assay [15]; 0.337 (inactive) in [16]; -0.539 (inactive) in [17]; -0.971 (inactive) in [18]; -2.93 in [19]. For the same molecule, the composite z-score in assay [14] is -0.403 (inactive); in assay [20] it was 0.424.
Consider `COC(=O)C(CC#Cc1ccc2c(c1)[C@]1(C(=O)N2)[C@H](C(=O)NC[C@H](O)c2ccccc2)[C@H]2C(=O)O[C@H](c3ccccc3)[C@H](c3ccccc3)N2[C@@H]1c1ccc(OCCO)cc1)C(=O)OC`, for which the z-score in assay [1] is 1.07; in assay [2], 0.55; in [3], 0.0255; in [4] it was -1.17; in assay [5], 0.0736; in assay [6], -1.06. The z-score in assay [7] is 1.04 (inactive); in assay [8] it was -0.94; in assay [9], -1.15; in assay [10], 0.199 (inactive); in assay [11], 0.0416; in [12] it was 1.77 (inactive). Besides, the z-score is -0.0507 (inactive) in assay [13]; 3.42 (inactive) in assay [15]; 2.62 (inactive) in assay [16]; 0.389 (inactive) in assay [17]; 0.335 (inactive) in assay [18]; -0.223 in assay [19]. Moreover, the composite z-score was -16.8 (active) in [14] and 0.201 in [20].
Consider `O=C(NCc1ccccc1)[C@]1(CCS(=O)(=O)c2ccccc2)N=C(c2ccc(OCCCO)cc2)O[C@@H]1c1ccccc1`, for which the z-score in assay [1] was -0.649; in assay [2], 0.0335; in assay [3], -0.708; in assay [4] it was -0.478; in assay [5], -0.651; in [6] it was 1.24. Further, the z-score in assay [7] was 0.499 (inactive); in assay [8] it was -0.762; in [9] it was -1.75; in [10], -0.704 (inactive); in assay [11], 0.0669; in assay [12], 1.08 (inactive). In addition, the z-score in [13] is -0.866 (inactive); in assay [15], 0.0937 (inactive); in [16], 1.91 (inactive); in assay [17] it was 0.79 (inactive); in assay [18], 1.05 (inactive); in assay [19], 0.253. Moreover, the composite z-score in assay [14] was -0.549 (inactive); in [20], 0.323.
`COc1ccc([Si](C)(C)[C@@H]2[C@@H](CCn3cc([C@H](O)c4ccccc4)nn3)O[C@]3(C(=O)N(Cc4cccc(N5CCOC5=O)c4)c4ccccc43)[C@H]2C)cc1`: the z-score in [1] is 1.6; in assay [2] it was -0.392; in assay [3], 1.31; in assay [4], -2.15; in assay [5] it was 0.274; in assay [6] it was 1.84. Further, the z-score in assay [7] is 2.73 (inactive); in [8] it was -0.671; in [9] it was -0.0958; in assay [10], 0.181 (inactive); in assay [11], 0.194; in assay [12], -0.611 (inactive). The z-score in assay [13] is -2.91 (inactive); in [15] it was 1.35 (inactive); in assay [16] it was 1.98 (inactive); in assay [17] it was 1.44 (inactive); in [18] it was 1.45 (inactive); in assay [19] it was -0.424. Moreover, the values for the composite z-score in assay [14] and in [20] were 0.539 (inactive) and -0.102, respectively.
On to `COc1ccc(CCNC(=O)[C@@]2(c3ccc([N+](=O)[O-])cc3)CC(=O)N(CC34CC5CC(CC(C5)C3)C4)[C@@H]2c2ccc(CO)cc2)cc1`, for which the z-score in [1] was -2.36; in assay [2], 0.369; in assay [3], -1.88; in [4] it was -2.98; in assay [5], -4.23; in assay [6], 1.23. For the same molecule, the z-score was -0.626 (inactive) in assay [7]; -0.857 in assay [8]; -0.452 in assay [9]; -2.29 (inactive) in assay [10]; -1.86 in assay [11]; -0.125 (inactive) in assay [12]. Further, the z-score in assay [13] was -2.58 (inactive); in assay [15], 1.61 (inactive); in assay [16], 0.526 (inactive); in assay [17], -0.226 (inactive); in [18], -0.281 (inactive); in assay [19] it was -2.81. Besides, the composite z-score in assay [14] is 0.682 (inactive); in [20], 0.0073.
Consider `CCOC(=O)C[C@H]1[C@H](OC(=O)c2ccccc2-c2ccccc2)[C@@H](NC(=O)Cc2ccc(OC)cc2)c2cc(OCCCO)ccc2N1C(=O)c1ccccc1`, for which the z-score in assay [1] is 0.369; in assay [2] it was -0.8; in [3], 0.41; in assay [4], -0.0609; in assay [5], 0.0629; in assay [6], 0.915. The z-score in [7] is 0.0962 (inactive); in [8], -0.0457; in [9] it was 0.213; in assay [10], 0.407 (inactive); in assay [11] it was -0.532; in [12] it was 0.728 (inactive). Further, the z-score in assay [13] was -0.275 (inactive); in assay [15], -0.0461 (inactive); in assay [16], 0.799 (inactive); in assay [17] it was -0.672 (inactive); in [18], -0.79 (inactive); in assay [19] it was -0.155. Besides, the figures for the composite z-score in assay [14] and in assay [20] were 0.542 (inactive) and 0.123, respectively.
